Measured values published in PubChem BioAssay AID504894 (National Center for Advancing Translational Sciences (NCATS), 2011).
Out of some 330,000 compounds screened, fewer than 10 were called active. Calls come from the whole dose curve; as a rule, active = well fitted activation curve with a large enough effect; inconclusive = small, poorly fitted or top-dose-only effect, or another doubt; inactive = no such curve, though single readings can be large or run the other way. Only a sample is shown.

Experiment: Activators of T cell receptors: qHTS campaign; note: % of control where 0% means no effect
Conditions: primary human leukocytes, anti-CD3, IL-2 HTRF, 48 h; series mostly up to 9.22 µM; activation of IL-2 secretion: at the top concentration
From the text: Normally activation of naive T cells requires two signals. 1. A signal through the T cell receptor (TCR) which provides antigen specificity to the response. 2. Signals through co-stimulatory molecules, which are necessary for proliferation, survival and cytokine production. In the absence of co-stimulatory signals T cells are not effectively activated, and may even be rendered anergic or unresponsive to subsequent signaling. This lack of costimulation has been shown in multiple model systems to be a major factor in the limited strength and effectiveness of anti-tumor T cell responses. The goal of this project is to identify small molecule compounds that will stimulate T cell activation in the presence of TCR signaling but in the absence of co-stimulatory signals, thereby allowing activation of naive T cells in the absence of co-stimulation. Identification of such compounds would have clear experimental and clinical applications in instances where desirable antigen-specific immune responses are not generated due to a lack of co-stimulation, for example in the generation of anti-tumor responses. In collaboration between the National Cancer Institute and NIH Chemical Genomics Center, a high-throughput amenable screen was developed to discover small molecules that co-stimulate and activate human T cell receptors. The screen will be carried out using a novel homogeneous time resolved fluorescence energy transfer (HTRF) assay to measure production of the cytokine IL-2 by activated T cells and will be tested against the NIH Molecular Libraries Small Molecule Repository (MLSMR). NIH Chemical Genomics Center [NCGC] NIH Molecular Libraries Probe Centers Network [MLPCN] MLPCN Grant: MH090820-01 Assay Submitter (PI): Richard Hodes, National Cancer Institute, NIH
Primary human leukocytes are incubated with a-CD3 beads and compounds for 48 hr. The amount of secreted IL-2 is then assayed with a HTRF IL-2 kit. The presence of IL-2 cytokine captures the detection reagents and brings the a-IL-2-K and a-IL-2-d2 into close proximity. Upon excitation with 320nm light, the europium cryptate is capable of transferring energy to acceptor molecules within close proximity, resulting in acceptor molecule emission at 665nm.

Activation of IL-2 secretion, inactive:
COc1cccc(CC(=NO)c2cccc(OC)c2)c1 -1.64%
CC(NC(=O)c1ccccc1)C(=O)Nc1ccccc1 (centres undefined) -0.854%
COc1cc(/C=C/CNC[C@H]2O[C@@H](n3cnc(C(N)=O)n3)[C@H](O)[C@@H]2O)ccc1O 1.99%
COc1cc2c(cc1OC)C(Cc1cc(OC)c(OC)cc1[N+](=O)[O-])=NCC2 5.72%
Cc1ccc(-c2csc(C(C#N)=C(O)CN3CCN(C(=O)c4ccco4)CC3)n2)cc1 6.47%
CN(C)c1ccc(CSc2ccccc2)cc1 -1.78%
COc1cc(C(=O)CCc2ccc3c(c2)OCO3)cc(OC)c1OC 8.7%
O=c1[nH]c2c(c(=O)n1-c1ccccc1)CCO2 -1.41%
CN(C(=O)c1cccc(NC(=O)Cc2ccc(NC(=O)C3CCCN(C(=O)C4CCCC4)C3)cc2)c1)C1CCC1 (centres undefined) -4.37%
CC(=O)c1cccc(-c2ccc(CN3C(CC(C)C)C(=O)N(Cc4cn(CC5CCCCC5)nn4)CCS3(=O)=O)cc2)c1 (centres undefined) 7.42%
N#CCc1c[nH]c2ccc([N+](=O)[O-])cc12 10.7%
O=c1c2ccccc2ncn1CCc1ccncc1 -2.16%
COc1cccc2c1C(=O)c1c(O)c3c(c(O)c1C2=O)CC(O)(C(C)=NNC(=O)c1ccc(Cl)c(Cl)c1)CC3OC1CC(N)C(O)C(C)O1 (centres undefined) 1.92%
O=c1ccn([C@@H]2O[C@H](CNS(=O)(=O)c3cc4ccccc4s3)[C@@H](O)[C@H]2O)c(=O)[nH]1 -47.4%
CCCCN1CC(COCc2ccccc2)OCCS1(=O)=O (centres undefined) -2.23%
COc1ccc(OC)c(Cc2cnc3nc(N)nc(N)c3c2C)c1 -1.86%
CCC1([N+](=O)[O-])COC(c2ccc(C(C)C)cc2)OC1 (centres undefined) -4.78%
CC1C(C)N(C(=O)CCl)c2ccccc2N1C(=O)CCl (centres undefined) -0.0701%
OCC(O)C1OCOC(C(O)CO)C1O (centres undefined) 4.15%
CC1=CC(=NNS(=O)(=O)c2ccc([N+](=O)[O-])cc2)CC(C)(C)C1 7.06%
C#CCOCCOCCOCCNc1nc(N2CCOCC2)nc(N2CCN(C(=O)[C@H](Cc3ccc(O)cc3)n3cc(CCO)nn3)CC2)n1 -9.96%
COc1ccc(Cl)cc1C=CC=Nc1ccc(S(N)(=O)=O)cc1 6.08%
O=C(O)C(CCc1ccccn1)c1ccccc1 (centres undefined) 0.56%
COc1ccc(C(=O)Nc2cccc(/C=C(/CCC(=O)O)c3nc4ccccc4s3)c2)cc1 5.18%
O=[N+]([O-])c1ccc(NS(=O)(=O)c2ccccc2)c(Cl)c1 0.637%
OC(COc1ccccc1)CN1CCN(c2cccc(Cl)c2)CC1 (centres undefined) 5.71%
COc1cc2c(cc1CNC[C@H]1O[C@@H](n3cnc(C(N)=O)n3)[C@H](O)[C@@H]1O)OCO2 15%
CCc1nnc(NC(=O)c2cc(S(=O)(=O)N3CCN(CC)CC3)ccc2Cl)s1 2.5%
O=C(NNc1nc(N2CCCC2)nc(N2CCCC2)n1)c1ccccc1 -3.33%
Nc1ccc2[nH]c(=S)sc2c1 6.49%
CCCC(O)(c1ccccc1)C(c1ccccc1)c1ccccn1 (centres undefined) -4.1%
COc1ccc(Cl)cc1C=CC=NNC(=O)c1ccncc1 -0.951%
COc1cccc2oc(CCc3ccccc3)cc(=O)c12 -2.9%
Nc1ccc2c(c1)C(O)c1ccc(Cl)cc1-2 (centres undefined) 0.187%
COc1ccc(CNCCCNCc2ccc(OC)c(OC)c2)cc1OC -0.561%
O=S(=O)(Nc1ccc2ccccc2c1)N1CCCCC1 1.29%
C[C@@H]1NS(=O)(=O)c2cc(Cl)ccc2O[C@@H]1c1ccccc1 0.528%
O=[N+]([O-])c1ccc(COc2ccccc2CN2CCOCC2)cc1 -5.64%
Cc1nc2ccccc2c(C(=O)O)c1-c1ccccn1 -0.737%
O=C1NC(=O)C(CCc2ccccc2)(c2ccccc2)N1 (centres undefined) -11.2%
O=c1oc2ccccc2c(=O)c2ccccc12 -4.64%
c1ccc(C(=NNc2nc3ccccc3s2)c2ccccn2)cc1 -17.9%
Cc1ccc(OCCNC(=O)c2cccc(S(=O)(=O)N3CCN(Cc4ccccc4)CC3)c2)cc1 -0.64%
O=C(NCCc1ccccc1)c1c[nH]c2ccc(F)cc2c1=O 3.03%
CNN/C(N=Cc1ccc([N+](=O)[O-])s1)=N\S(=O)(=O)c1cc(C)c(Cl)cc1SCc1ccccc1 0.19%
O=C1OC(Cc2ccccc2)C(c2ccccc2)C1=O (centres undefined) 0.207%
COc1ccc(S(=O)(=O)N2CCc3ccccc32)cc1C(=O)Nc1cc(S(C)(=O)=O)ccc1Cl 4.1%
CN(O)C(=S)c1ccccc1 3.76%
CC(C)C[C@H]1CN([C@@H](CC(C)C)CN2CCC[C@@H]2CN2C(=O)C(=O)NC[C@@H]2Cc2ccccc2)C(=O)C(=O)N1CCc1ccccc1 3.01%
COc1cc(C2c3cc4c(cc3C(O)C3COC(=O)C23)OCO4)cc(OC)c1OC (centres undefined) -6.83%
Cc1cc(C)c(C=NNc2nc3c([nH]2)c(=O)n(C)c(=O)n3C)c(C)c1 -2.46%
C#CCOCCOCCOCCNc1nc(N2CCN(C(=O)Cn3cc(CCO)nn3)CC2)nc(N2CCN(C(=O)[C@H](CCCCN)n3cc(CCCC)nn3)CC2)n1 -0.341%
C[C@]12CCC(=O)C=C1C=CC1C2CC[C@@]2(C)C1CC[C@@]21CCC(=O)O1 (some centres undefined) -6.09%
CC(=O)Nc1ccc(C(=O)Nc2cc(S(=O)(=O)N3CCOCC3)ccc2N2CCOCC2)cc1 5.5%
C=CC(=O)Nc1ccc(Nc2ccnc(Nc3ccc(N4CCN(C)CC4)cc3)n2)cc1 7.98%
Cc1ccc(C)c(S(=O)(=O)N(C)c2ccc(OC(=O)C3CCN(C(=O)c4ccc(F)cc4)CC3)cc2)c1 3.39%
Cc1c(NS(=O)(=O)c2cccc(C(=O)Nc3ccc(SC(F)F)cc3)c2)c(=O)n(-c2ccccc2)n1C -2.41%
C[C@@H]1ON(C)[C@H]2C[C@H]3c4cc(N5CCN(C)CC5)ccc4CCN3C(=O)[C@@H]12 6.04%
Cc1onc(-c2c(F)cccc2Cl)c1C(=O)Nc1cccc(S(=O)(=O)N2CCCCC2)c1 5.63%
O=C(CC1Sc2ccccc2NC1=O)NNc1ccc(Cl)c(Cl)c1 (centres undefined) -9.29%
CCC(=O)N1CCc2cc(Br)c(S(=O)(=O)NCCN3CCCCC3CC)cc21 (centres undefined) -2.39%
CC(C)Cn1cnc2c(SCc3ccc(Cl)cc3)nc(N)nc21 0.446%
O=C1NCC(c2ccccc2)(c2ccccc2)C(=O)N1 -1.83%
COC[C@@H]1NS(=O)(=O)c2ccc(Br)cc2O[C@H]1c1ccccc1 6.54%
